According to PubChem BioAssay (NCI):
Where “and” joins values, the source holds several entries; their conditions need not be identical. Identical values can stand only once. This is part of a sample that, as a whole, favours compounds with a hit. Of some 83,000 tested, about 20% had one in any assay.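 Values shown are percent growth following 48 h exposure of cells in 96-well plates to a single concentration of compound; below 10 was considered active.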 Values without a mark were called inactive. Calls of active or inactive are those of the source.

The molecules below were run on HL-60(TB) leukemia (assay: NCI-60 one-dose screen, 48 h (100 = growth as untreated, 0 = no growth, -100 = all killed)). Conditions: 1 µM.
Description: Growth inhibition of the HL-60(TB) human tumor cell line is measured as a screen for anti-cancer activity. Cells are grown in 96 well plates and exposed to the test compound for 48 hours. Compounds are tested at a single concentration, which is 10^-5 M for most compounds. The reported endpoint is percent growth (GI% or GIPRCNT), where numbers from 0 - 100% represent growth inhibition, and numbers from -100% - 0 represent cell death. For example, a value of 40 represents 60% growth inhibition. A value of 0 means no net growth occurred over the course of the experiment. A value of -40 indicates 40% of cells at the beginning of the experiment died by the end of the experiment. A value of -100 means all cells are dead at the end of the experiment.
NCI-60 Human Tumor Cell Lines Screen was performed using the standard one-dose NCI protocol, which is described in more detail at https://dtp.cancer.gov/discovery_development/nci-60/default.htm.
Compounds with GIPRCNT values below 10 were considered active. Activity score was based on GIPRCNT using the following formula: […]
Score is 0 for GIPRCNT values of 100 or above, 50 for GIPRCNT values of 0, and 100 for GIPRCNT values of -100.

SMILES | growth [%]
CNC(=O)c1cc(Oc2ccc(CC(=O)Nc3cc(C(C)(C)C)nn3C)cc2)ccn1 | 85.3

Same assay, conditions: 10 µM

SMILES | growth [%]
CC/C(=C(\c1ccccc1)c1ccc(OCCN(C)C)cc1)c1ccccc1 | 39.6
CNC(=O)c1cc(Oc2ccc(CC(=O)Nc3cc(C(C)(C)C)nn3C)cc2)ccn1 | 77

Same assay, conditions: 10 µM unless noted

SMILES | growth
C=CCn1c(SCC(=O)Nc2ccc(C(=O)/C=C/c3cc4cc(OC)ccc4nc3Cl)cc2)nnc1-c1ccc(Br)cc1 | 81.3%
CCOC(=O)c1c(C)oc(C)c(C(=O)OCC)c1=O | 247% and 61.2%
Nc1n[nH]c(-c2cc(Cl)ccc2O)c1-c1ccccc1 | 69.8%
FC(F)(F)c1cccc(Nc2ccccc2)c1 | 92.7%
COc1ccc(C(=O)N2N=C(c3ccc(F)cc3)CC2c2cn(-c3ccccc3)nc2-c2ccccc2)cc1 (stereo not given) | 32.5%
CCOc1nc(-c2ccccc2)cc2c(O)c(C(=O)O)[nH]c(=O)c12 | 120%
Nc1ncncc1-c1ccc(F)cc1 | 103%
O=C(N/N=C/c1cccnc1)c1ccccc1Nc1cccc(C(F)(F)F)c1 | 64.8%
Cn1cc(-c2cc3ncnc(Nc4ccc(CC(=O)Nc5cc(C(C)(C)C)on5)cc4)c3s2)cn1 | 57.5%
Cc1ccc(-n2nnc3c(sc4ccccc43)c2=O)cc1 | 92.9%
CC1SC(=S)N(c2ccc(Cl)cc2)C1=O (stereo not given) | 82.7% and 98.2%
Cc1cccc(NC(=O)N/C(N)=N/c2nc(C)c(C)s2)c1 | 19.5%
CN1C(=O)/C(=C/c2cn(-c3ccccc3)nc2-c2ccccc2)SC1=S | 109%
O=C(Nc1ccc(Br)cc1F)c1cc(F)ccc1O | -19.7% (active)
COc1ccc(/C=C2\COc3ccc(O)c(O)c3C2=O)cc1 | -5.92% (active)
CCOC(=O)C(C)(CSSCC(C)(NC(=O)c1ccc2ccccc2c1)C(=O)OCC)NC(=O)c1ccc2ccccc2c1 (stereo not given) | 98.8%
CCCCCn1ncc(-c2c(O)c(O)cc3c(O)c(-c4c(C)cc5c(-c6cnn(CCCCC)n6)c(O)c(O)cc5c4O)c(C)cc23)n1 | -22.3% (active)
c1cc(N2CCCC2)c2nc(-c3[nH]ncc3Nc3ncnc4[nH]ccc34)[nH]c2c1 | -15.9% (active)

SMILES | growth
Cn1cc(C(=O)c2nc(-c3c[nH]c4ccccc34)no2)c2cc(F)ccc21 | -6.73% (active)
Cc1oc2nc[nH]c(=O)c2c1C(=O)/C=C/c1ccc(Cl)cc1 | -47.8% (active)
OCCN(CCO)c1ccc2ccccc2c1 | 87.9%
O=C1C(=O)c2ccccc2C(O)=C1CCCc1ccc(C2CCCCCC2)cc1 | 45.6%
CN1CCN(c2nc(-c3cccc4ccccc34)nc3sc4c(c23)CCCCCC4)CC1 | 91.6%
CCN(CC)CCOC(=O)c1cccnc1 | 101%
c1ccc(-c2ccc3ccccc3c2)cc1 | 109%
C=C1C(=O)O[C@H]2[C@H]1CC/C(COC(=O)NCCc1ccc(OC)c(OC)c1)=C\CC[C@@]1(C)O[C@@H]21 | 30.7%
COc1ccc2nc(C)cc(Nc3ccc(Cl)cc3)c2c1 | 95.6%
NC(=O)c1n[nH]n2c1nc(=O)c1c3c(sc12)CCCC3 | 99.9%
Cc1c(C(=O)NC(Cc2ccccc2)C(O)C(=O)NCc2ccc(F)cc2)[nH]c2ccccc2c1=O (stereo not given) | 82%
COc1ccc(/C=c2\sc3n(c2=O)C2C(NN=3)N(C)C(=O)N2C)cc1 (stereo not given) | -47.5% (active)
c1csc([C@@H]2C[C@@H]3Cc4ccc5ccccc5c4N2O3)c1 | 104%
CCC1=C[C@]2(C3CC(=O)N(c4ccccc4)C3=O)CC(C(C)(C)C)C[C@@H]2[C@@H]2C(=O)N(c3ccccc3)C(=O)[C@H]12 (stereo not given in full) | 84.1%
CC1CCCc2sc3nc(NNC(=O)c4cnccn4)n(-c4ccccc4)c(=O)c3c21 (stereo not given) | -33.4% (active) and -12.4% (active)
CC1=C/C(O)CC(=O)Cc2nc(co2)C(=O)N2CCC=C2C(=O)OC(C(C)C)C(C)/C=C\C(=O)NC/C=C\1 (stereo not given) | 56.4%
Cn1cc(-c2nc(-c3c[nH]c4ccncc34)cs2)c2ccccc21 | -41.9% (active)

Same assay, conditions: 12.5 µM

SMILES | growth
CC/C(=C(\c1ccccc1)c1ccc(OCCN(C)C)cc1)c1ccccc1 | -57.1% (active)

Same assay, conditions: 30 µM

SMILES | growth [%]
CNC(=O)c1cc(Oc2ccc(CC(=O)Nc3cc(C(C)(C)C)nn3C)cc2)ccn1 | 68.2
